PubChem BioAssay (NCI)
This is part of a sample that, as a whole, favours compounds with a hit. Of some 83,000 tested, about 20% had one in any assay.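 Assay: single dose, 48 h. Readout: percent growth (0 = no net growth; negative = cell death). Active: <10.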 A number with no mark means an inactive call. The source made the active and inactive calls.

Experiments:
Experiment in all cases: NCI-60 one-dose screen, 48 h (100 = growth as untreated, 0 = no growth, -100 = all killed)
Details in all cases: 10 µM
SR leukemia = tested on: SR leukemia
RPMI-8226 leukemia = tested on: RPMI-8226 leukemia
OVCAR-8 ovarian = tested on: OVCAR-8 ovarian
OVCAR-5 ovarian = tested on: OVCAR-5 ovarian
OVCAR-4 ovarian = tested on: OVCAR-4 ovarian
SK-OV-3 ovarian = tested on: SK-OV-3 ovarian
IGROV1 ovarian = tested on: IGROV1 ovarian
OVCAR-3 ovarian = tested on: OVCAR-3 ovarian
HS 578T breast = tested on: HS 578T breast
NCI/ADR-RES ovarian = tested on: NCI/ADR-RES ovarian
T-47D breast = tested on: T-47D breast
BT-549 breast = tested on: BT-549 breast
MDA-MB-435 melanoma = tested on: MDA-MB-435 melanoma
SW-620 colon = tested on: SW-620 colon
MCF7 breast = tested on: MCF7 breast
HCT-116 colon = tested on: HCT-116 colon
KM12 colon = tested on: KM12 colon
HCC-2998 colon = tested on: HCC-2998 colon

| Structure (SMILES) | growth (SR leukemia) | growth (RPMI-8226 leukemia) | growth (OVCAR-8 ovarian) | growth (OVCAR-5 ovarian) | growth (OVCAR-4 ovarian) | growth (SK-OV-3 ovarian) [%] | growth (IGROV1 ovarian) | growth (OVCAR-3 ovarian) | growth (HS 578T breast) [%] | growth (NCI/ADR-RES ovarian) | growth (T-47D breast) | growth (BT-549 breast) | growth (MDA-MB-435 melanoma) | growth (SW-620 colon) | growth (MCF7 breast) | growth (HCT-116 colon) | growth (KM12 colon) | growth (HCC-2998 colon) |
| --- | --- | --- | --- | --- | --- | --- | --- | --- | --- | --- | --- | --- | --- | --- | --- | --- | --- | --- |
| COc1ccc2cc(-c3nc4ccccc4s3)c(Cl)nc2c1OC | 87.6% | 101% | 103% | 105% | 94.6% | 93.4 | 103% | 91.5% | 89.9 | 99.8% | 91.2% | 114% | 110% | 93.8% | 92.9% | 108% | 101% |  |
| CCOC(=O)c1cc(C(=O)c2cc(OC)cc(OC)c2)n2ncc3ccccc3c12 | 4.68% (active) | 33% | 34.4% | 55.2% | -18% (active) | 37.6 | 43.5% | -13.5% (active) | 17.8 | 19.1% | 12.8% | 27.3% | 4.07% (active) | 8.21% (active) | 15.9% | 4.23% (active) | 25.9% |  |
| COc1cc(C2C(C#N)=C(N)Oc3cc(O)ccc32)cc(OC)c1OC (stereo not given) | 11.4% | 15.5% | 34.4% | 35.5% | 49.7% | 44.2 | 34.9% | -38.2% (active) | 20 | 38.4% | 16% | 58.5% | -44.9% (active) | 21.4% | 19.9% | 17.8% | 15.8% | 27.6% |
| NC1=NC(c2ccccc2)C2=C(N1)/C(=C/c1ccccc1)CCC2 (stereo not given) | 46% | -7.58% (active) | 80% | 106% | 81.3% | 74 | 100% | 81.6% | 88.5 | 95.8% | 93.1% | 112% | 36.8% | 72.8% | 38.6% | -53.1% (active) | 47% |  |
| O=C(Nc1nc(-c2ccccc2)nc2c1sc(=S)n2-c1ccccc1)C(F)(F)F | 89.8% | 88.5% | 86.6% | 105% | 92.3% | 91.6 | 106% | 105% | 96.6 | 95.7% | 71.1% | 98.9% | 99.8% | 103% | 87% | 78.8% | 91.3% | 123% |
| CC(=O)Oc1cc(OC(C)=O)c2ccccc2c1OC(C)=O | 69.4% | 72.5% | 81.9% | 115% | 86% | 76.8 | 63.1% | 84.1% | 83 | 88.9% | 61.4% | 92.4% | -57.4% (active) | 91.9% | 56.8% | 80.1% | 90.6% |  |
| CS(=O)(=O)c1nccc(-c2c(-c3ccc(OCCc4ccccc4)cc3)nc3sccn23)n1 | 88.5% | 94.8% | 98% | 94.7% | 67.8% | 101 | 110% | 104% | 87 | 98.3% | 91.3% | 110% | 96% | 93.7% | 66.1% | 99.6% | 106% | 106% |
| C#CCOc1c(OC)cc(C(=O)/C(C)=C/c2cccc(N=[N+]=[N-])c2)cc1OC | 28.7% | 43.7% | 28.6% | 42.9% | 55.9% | 32.1 | 33.2% | -0.611% (active) | 46 | 13.6% | 44.3% | 11.4% | -19% (active) | 36.5% | 16.4% | 6.9% (active) | 26.6% |  |
| COC1OC(COS(=O)OC)C(O)C(O)C1OS(=O)OC (stereo not given) | 80% | 99.7% | 114% | 90.5% | 116% | 104 | 97.7% | 106% | 102 | 98.1% | 110% |  | 105% | 103% | 88.4% | 105% | 98.5% | 97.7% |
| CN(C)CCN(Cc1ccccc1)c1ccc2ccccc2n1 | 98.6% | 89.5% | 102% | 95% | 97.4% | 97.2 | 95.1% | 103% | 92.4 | 94.2% | 86.3% |  | 94.4% | 91.8% | 86.7% | 90.4% | 101% | 97.5% |
| CCOC(=O)C(C)(c1ccccc1)c1ccccc1 | 100% | 101% | 105% | 107% | 111% | 98.9 | 106% | 107% | 111 | 106% | 99.1% |  | 106% | 105% | 99.6% | 102% | 96.4% | 109% |
| COc1cc2cc(Oc3ccc(NC(=O)Nc4ccc(C(F)(F)F)cc4)cc3)c(C)nc2cc1OC | 59.6% | 52.7% | 37.8% | 92.9% | 49% | 38.8 | 71.9% | 67% | 70.9 | 64.1% | 57.5% | 113% | 80.3% |  | 84.3% | 47.2% | 64.4% | 94.8% |
| O=C(CN(C1CCCCC1)C1CCCCC1)Nc1ccc(S(=O)(=O)c2ccc(NC(=O)CN(C3CCCCC3)C3CCCCC3)cc2)cc1 | -51.4% (active) | -66.9% (active) | 3.23% (active) | -54.8% (active) | -72.6% (active) | 76.6 | -52.3% (active) | -85.2% (active) | 33.9 | 4.04% (active) | -38.1% (active) | -85.3% (active) | -39.5% (active) |  | -40.7% (active) | -86.3% (active) | -28.6% (active) | -37.4% (active) |
| CC(=O)OC1C=CC(OC(C)=O)O1 (stereo not given) | 101% | 92.4% | 94.2% | 101% | 97.5% | 91.8 | 89.8% | 102% | 87.4 | 99.2% | 88.1% |  | 96% | 82% | 87.9% | 84.3% | 101% | 103% |
| COc1ccc(C(=O)c2cc3c(OC)c(OC)c(OC)cc3[nH]2)cc1 | -47.8% (active) | 31.4% | 62.8% | 68.4% | 62.7% | 86.4 | 35% | 45.1% | 51.8 | 18.6% | 34.9% |  | -0.263% (active) | 33.9% | 20.4% | 28.1% | 12.6% | 51.3% |
| CN1CCN(CCC(=O)Nc2cccc(-n3cc(-c4ccncc4)c(-c4ccc(Cl)c(O)c4)n3)c2)CC1 | 5.5% (active) | 19.9% | 54.8% | 67.7% | 56% | 46.2 | 55.8% | 14.4% | 43.1 | 29.7% | 62.9% | 56.5% | -37.9% (active) |  | 13.9% | 19.1% | 31.2% | 82.2% |
